Measured values taken from PubChem BioAssay (Tox21).
“And” between values parts separate entries of the source, which are not always exact repeats. Identical values can stand only once. Records with an inconclusive call do not appear. Where a call stands in place of a potency, no number is given. Where a structure was tested more than once in an assay, its records may differ in their call. The source made the active and inactive calls. Calls come from the whole dose curve; as a rule, active = well fitted cell-killing curve with a large enough effect in the repeat runs; inconclusive = weak or mixed curves, or effect the other way; inactive = flat fitted curve, though single readings scatter.

Test: qHTS assay to identify small molecule antagonists of the estrogen receptor alpha (ER-alpha) signaling pathway using the BG1 cell line in the presence of 0.1 nM 17-beta-estradiol - cell viability counter screen (AID 1259241); note: nearly all actives have a fitted effect of over 40% in size
Conditions: VM7Luc4E2 (BG1) viability, CellTiter-Fluor protease, 22 h, 0.1 nM estradiol agonist added; series mostly up to 92.4 µM
In short: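 Estradiol-stimulated (0.1 nM) VM7Luc4E2 cells exposed to compounds 22 hr; viability measured by fluorescence of cleaved CellTiter-Fluor substrate after 30 min.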
Potency is the fitted concentration of half-maximal effect.

SMILES	Potency	activity change, negative = cytotoxicity
Nc1cc(Cl)ccc1Cl	inactive	–
CCCCCCCCCCCCCCn1cc[n+](C)c1	inactive	–
CSC(=O)c1c(C(F)F)nc(C(F)(F)F)c(C(=O)SC)c1CC(C)C	inactive	–
Cc1ccc(C)c2ccccc12	inactive	–
CC(Cc1ccccc1)N(C)Cc1ccco1 (stereo unspecified)	inactive	–
O=C(CCCCl)c1ccc(F)cc1	inactive	–
O=C(NC(=O)c1ccccc1Cl)Nc1ccc(OC(F)(F)F)cc1	inactive	–
Oc1cccc(Cl)c1Cl	inactive	–
CCCCC/C=C\C/C=C\C/C=C\C/C=C\CCCC(=O)NCC(=O)O	inactive	–
O=C(N[C@H]1N=C(c2ccccc2F)c2cccc3c2N(CC3)C1=O)c1cc2ccccc2[nH]1	inactive	–
CNC(C)(C)Cc1ccccc1	inactive	–
O=[N+]([O-])[O-].[Tl+]	inactive	–
ClC(Cl)C(Cl)(Cl)Cl	inactive	–
C[C@@H]1CC2=CC(=O)CC[C@@H]2[C@H]2CC[C@@]3(C)[C@@H](CC[C@]3(C)O)[C@@H]21	inactive	–
Brc1ccc(Oc2ccc(Br)cc2Br)c(Br)c1	inactive	–
CC(=O)[O-].CC(=O)[O-].CC(=O)[O-].[Sb+3]	–	-1.06% [at 3.27 µM] (inactive)
CC(C)Br	inactive	–

SMILES	Potency	activity change, negative = cytotoxicity
[O-][Cl+3]([O-])([O-])O	inactive	–
CC(C)[C@@H](Nc1ccc(C(F)(F)F)cc1Cl)C(=O)OC(C#N)c1cccc(Oc2ccccc2)c1 (stereo partly specified)	inactive	–
CSSC	inactive	–
N#CCCl	inactive	–
CCCC[N+]1(C)CCCC1 (tested in a mixture with another compound)	inactive	–
Cc1ccc([N+](=O)[O-])[c]2c1[O][Hg]2	9.44 µM (active)	–
COC(=O)/C=C(\C)OP(=O)(OC)OC	inactive	–
COP(=S)(OC)Oc1ccc([N+](=O)[O-])c(C)c1	inactive	–
CCC[CH2][Sn]([CH2]CCC)([O]C(C)=O)[O]C(C)=O	0.692 µM (active)	–
CC#C[C@]1(O)CC[C@H]2[C@@H]3C[C@H](C)C4=CC(=O)CC[C@]4(C)[C@H]3CC[C@@]21C	inactive	–
CC1CCCC1	inactive	–
CCCCn1cc[n+](C)c1.[Cl][Fe-]([Cl])([Cl])[Cl]	inactive	–
Nc1nc(N)c(N)c(N)n1	inactive	–
CCC(C)Nc1c([N+](=O)[O-])cc(C(C)(C)C)cc1[N+](=O)[O-] (stereo unspecified)	inactive	–
CCCCC(CC)COC(=O)OOC(C)(C)C (stereo unspecified)	inactive	–
CC1CN1 (stereo unspecified)	inactive	–
O=S(=O)(NS(=O)(=O)C(F)(F)F)C(F)(F)F	inactive	–

Test: qHTS assay to identify small molecule antagonists of the androgen receptor (AR) signaling pathway using the MDA cell line in the presence of 0.5 nM R1881 - cell viability counter screen (AID 1259242); note: nearly all actives have a fitted effect of over 45% in size
Conditions: MDA-kb2 viability, CellTiter-Fluor protease fluorescence, 16 h; series mostly up to 92.4 µM
In short: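 qHTS format. MDA-kb2 (MMTV-luc, AR/GR responsive) + cpd + 0.5 nM R1881 final, 16 hr 37C/0% CO2 → CellTiter-Fluor 30 min → fluorescence intensity.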

SMILES	Potency	viability change, negative = cytotoxic
Nc1cc(Cl)ccc1Cl	inactive	–
O=c1[nH]c(Cl)c(Cl)cc1Cl	inactive	–
CCCCCCCCCCCCCCn1cc[n+](C)c1	30.7 µM (active) and 34 µM (active) and inactive	–
CSC(=O)c1c(C(F)F)nc(C(F)(F)F)c(C(=O)SC)c1CC(C)C	inactive	–
Cc1ccc(C)c2ccccc12	inactive	–
CC(Cc1ccccc1)N(C)Cc1ccco1 (stereo unspecified)	inactive	–
O=C(CCCCl)c1ccc(F)cc1	inactive	–
O=C(NC(=O)c1ccccc1Cl)Nc1ccc(OC(F)(F)F)cc1	inactive	–
Oc1cccc(Cl)c1Cl	inactive	–
CCCCC/C=C\C/C=C\C/C=C\C/C=C\CCCC(=O)NCC(=O)O	inactive	–
O=C(N[C@H]1N=C(c2ccccc2F)c2cccc3c2N(CC3)C1=O)c1cc2ccccc2[nH]1	inactive	–
CNC(C)(C)Cc1ccccc1	inactive	–
O=[N+]([O-])[O-].[Tl+]	inactive	–
ClC(Cl)C(Cl)(Cl)Cl	inactive	–
C[C@@H]1CC2=CC(=O)CC[C@@H]2[C@H]2CC[C@@]3(C)[C@@H](CC[C@]3(C)O)[C@@H]21	inactive	–
Brc1ccc(Oc2ccc(Br)cc2Br)c(Br)c1	inactive	–
CC(=O)[O-].CC(=O)[O-].CC(=O)[O-].[Sb+3]	–	2.35% [at 3.26 µM] (inactive)
COP(=S)(OC)Oc1nc(Cl)c(Cl)cc1Cl	inactive	–
CC(C)Br	inactive	–

SMILES	Potency	viability change, negative = cytotoxic
[O-][Cl+3]([O-])([O-])O	inactive	–
CC(C)[C@@H](Nc1ccc(C(F)(F)F)cc1Cl)C(=O)OC(C#N)c1cccc(Oc2ccccc2)c1 (stereo partly specified)	inactive	–
CSSC	inactive	–
CSC1=N[C@@](C)(c2ccccc2)C(=O)N1Nc1ccccc1	27.3 µM (active)	–
N#CCCl	inactive	–
CCCC[N+]1(C)CCCC1 (tested in a mixture with another compound)	inactive	–
Cc1ccc([N+](=O)[O-])[c]2c1[O][Hg]2	6.68 µM (active)	–
COC(=O)/C=C(\C)OP(=O)(OC)OC	inactive	–
COP(=S)(OC)Oc1ccc([N+](=O)[O-])c(C)c1	inactive	–
CCC[CH2][Sn]([CH2]CCC)([O]C(C)=O)[O]C(C)=O	0.347 µM (active)	–
CC#C[C@]1(O)CC[C@H]2[C@@H]3C[C@H](C)C4=CC(=O)CC[C@]4(C)[C@H]3CC[C@@]21C	inactive	–
CC1CCCC1	inactive	–
CCCCn1cc[n+](C)c1.[Cl][Fe-]([Cl])([Cl])[Cl]	inactive	–
Nc1nc(N)c(N)c(N)n1	inactive	–
CCC(C)Nc1c([N+](=O)[O-])cc(C(C)(C)C)cc1[N+](=O)[O-] (stereo unspecified)	inactive	–
CCCCC(CC)COC(=O)OOC(C)(C)C (stereo unspecified)	inactive	–
CC1CN1 (stereo unspecified)	inactive	–
O.O.O.O.O.O.O.O=S(=O)([O-])[O-].[Co+2]	inactive	–
